# According to PubChem BioAssay (NCATS):
# Records with an inconclusive call do not appear. Entries that show only a call come without a potency. Calls of active or inactive are those of the source. Calls come from the whole dose curve; as a rule, active = well fitted curve in the direction sought with a large enough effect; inconclusive = small, poorly fitted or top-dose-only effect, or another doubt; inactive = no such curve, though single readings can be large; an effect the other way counts as inactive or inconclusive.
# Key:
# [1] = molecular target: Luciferin 4-monooxygenase (Photinus pyralis) (UniProt P08659); test: Biochemical firefly luciferase enzyme assay for NPC (AID 624030); note: nearly all actives have a fitted effect of over 70% in size; note: potency is the fitted concentration of half-maximal effect
# Outline: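 Purified P. pyralis luciferase at 10 nM in 50 mM Tris Acetate (final), luminescence read within 5 minutes of enzyme addition to compounds. Activity normalised to PTC124 versus DMSO; concentration-response curves classed by r2, magnitude and activity.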
# [2] = molecular target: Voltage-gated inwardly rectifying potassium channel KCNH2 (Homo sapiens) (UniProt Q12809); test: qHTS Assay for Small Molecule Inhibitors of the Human hERG Channel Activity (AID 588834);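 note: top concentration of the series differs between compounds; lower thallium flux fluorescence means stronger hERG block; nearly all actives have a fitted effect of over 50% in size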
# Outline: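 hERG block measured as reduced thallium-dye (FluxOR) fluorescence after stimulation buffer addition, read over 2 min. Cells were hERG-BacMam-transduced U2OS exposed to compound ~10 min […]; concentration-response fitted with Hill equation for AC50.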
# [3] = S16 Schwann cell PMP22 intronic element firefly luciferase assay (AID 624032); note: nearly all actives have a fitted effect of over 30% in size; note: potency is the fitted concentration of half-maximal effect
# Outline: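 Rat S16 Schwann cells stably carrying firefly luciferase driven by a PMP22 intronic element, in 10% FBS, treated 24 h at 37 C. ONE-Glo luminescence normalized to PTC124 control and DMSO (0%); curves classed by r2, magnitude and activity.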
# [4] = S16 Schwann cell viability assay (CellTiter-Glo assay) (AID 624031);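 note: cellular ATP luminescence as a viability measure; series mostly up to about 58 µM; nearly all actives have a fitted effect of over 70% in size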
# Outline: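 Native S16 rat Schwann cells in DMEM/10% FBS without phenol red were incubated overnight, then exposed to compounds for 24 h at 37 °C/5% CO2. Viability was read as ATP luminescence (CellTiter-Glo), normalized to no-cell wells and DMSO (0%).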
# Chain of Voltage-gated inwardly rectifying potassium channel KCNH2 (Homo sapiens) (Q12809 whole entry, looked up): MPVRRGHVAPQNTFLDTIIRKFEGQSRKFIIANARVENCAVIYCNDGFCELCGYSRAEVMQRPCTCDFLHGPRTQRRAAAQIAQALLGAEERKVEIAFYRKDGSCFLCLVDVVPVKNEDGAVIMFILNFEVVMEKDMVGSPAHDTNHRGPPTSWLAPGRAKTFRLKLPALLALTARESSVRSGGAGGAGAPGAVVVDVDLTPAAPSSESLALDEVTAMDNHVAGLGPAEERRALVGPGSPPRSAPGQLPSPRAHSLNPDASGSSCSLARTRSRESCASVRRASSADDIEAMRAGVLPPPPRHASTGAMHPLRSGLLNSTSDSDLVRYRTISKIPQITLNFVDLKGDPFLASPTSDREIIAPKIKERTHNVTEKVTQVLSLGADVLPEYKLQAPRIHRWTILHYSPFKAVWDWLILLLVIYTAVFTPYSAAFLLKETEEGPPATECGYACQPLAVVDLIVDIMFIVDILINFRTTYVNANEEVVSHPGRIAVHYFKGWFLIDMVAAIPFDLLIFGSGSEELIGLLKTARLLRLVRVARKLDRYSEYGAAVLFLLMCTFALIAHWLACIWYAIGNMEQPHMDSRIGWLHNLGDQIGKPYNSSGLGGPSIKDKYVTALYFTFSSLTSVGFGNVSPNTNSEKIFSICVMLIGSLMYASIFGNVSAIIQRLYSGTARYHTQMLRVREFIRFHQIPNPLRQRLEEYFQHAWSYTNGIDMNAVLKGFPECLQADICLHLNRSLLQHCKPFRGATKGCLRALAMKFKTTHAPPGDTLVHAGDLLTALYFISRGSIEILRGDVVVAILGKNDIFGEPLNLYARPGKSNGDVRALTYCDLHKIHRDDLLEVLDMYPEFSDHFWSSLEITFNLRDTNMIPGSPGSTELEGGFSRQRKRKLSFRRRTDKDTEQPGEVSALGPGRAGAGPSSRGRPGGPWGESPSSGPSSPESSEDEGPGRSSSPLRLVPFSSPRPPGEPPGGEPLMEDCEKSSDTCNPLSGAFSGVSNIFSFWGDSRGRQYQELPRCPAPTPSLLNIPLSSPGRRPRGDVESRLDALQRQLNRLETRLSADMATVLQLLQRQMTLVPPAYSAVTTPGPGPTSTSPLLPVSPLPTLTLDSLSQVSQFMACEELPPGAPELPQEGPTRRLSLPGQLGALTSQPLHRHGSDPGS
# Chain of Luciferin 4-monooxygenase (Photinus pyralis) (P08659 whole entry, looked up): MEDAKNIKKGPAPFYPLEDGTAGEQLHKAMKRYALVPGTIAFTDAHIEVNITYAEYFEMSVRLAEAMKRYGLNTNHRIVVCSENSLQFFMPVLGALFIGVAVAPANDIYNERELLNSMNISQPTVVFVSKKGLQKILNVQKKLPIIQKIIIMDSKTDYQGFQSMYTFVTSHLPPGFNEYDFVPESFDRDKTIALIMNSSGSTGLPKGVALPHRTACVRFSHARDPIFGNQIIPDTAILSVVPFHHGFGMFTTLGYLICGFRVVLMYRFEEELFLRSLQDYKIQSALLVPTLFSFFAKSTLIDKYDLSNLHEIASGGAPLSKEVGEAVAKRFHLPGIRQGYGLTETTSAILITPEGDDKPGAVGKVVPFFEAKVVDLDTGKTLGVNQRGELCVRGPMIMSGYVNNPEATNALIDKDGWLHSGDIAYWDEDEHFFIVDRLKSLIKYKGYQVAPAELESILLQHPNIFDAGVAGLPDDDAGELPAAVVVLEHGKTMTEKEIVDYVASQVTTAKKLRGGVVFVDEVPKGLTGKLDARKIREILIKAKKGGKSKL
structure (smiles),measurement,setting,value
Cc1nc2ccccc2c(=O)n1-c1ccccc1Cl,Potency,[1],inactive
O=C(O)CNC(=O)c1ccccc1I,Potency,[1],inactive
CCC(=O)OC1(c2ccccc2)CCN(C)CC1,Potency,[1],inactive
CN1C[C@@H](NS(=O)(=O)N(C)C)C[C@@H]2c3cccc4c3c(cn4C)C[C@H]21,Potency,[2],inactive
same,Potency,[1],inactive
same,Potency,[3],inactive
CCOC(=O)c1ncn2c1CN(C)C(=O)c1c(I)cccc1-2,Potency,[1],inactive
CC(Cc1ccc2c(c1)OCO2)NO (stereo not drawn),Potency,[1],inactive
COc1cc(CC(C)N)cc2c1OCO2 (stereo not drawn),Potency,[1],inactive
CN(C)CCc1c[nH]c2ccccc12,Potency,[1],inactive
Cc1cccc(Cc2cnc[nH]2)c1C,Potency,[1],inactive
COc1ccc(OC)c(CC(C)N)c1 (stereo not drawn),Potency,[1],inactive
CN(C)CCc1c[nH]c2ccc(O)cc12,Potency,[1],inactive
C[C@]12CC[C@H]3[C@@H](CC=C4C[C@@H](O)CC[C@@]43C)[C@@H]1CC[C@@H]2O,Potency,[2],inactive
same,Potency,[1],inactive
same,Potency,[3],inactive
CCOC(=O)NC(C)(C)Cc1ccc(Cl)cc1,Potency,[1],inactive
CCc1cc(OC)c(C[C@H](C)N)cc1OC,Potency,[1],inactive
CNC(C)Cc1ccc2c(c1)OCO2 (stereo not drawn),Potency,[1],inactive
CC[C@H](O)C(C[C@H](C)N(C)C)(c1ccccc1)c1ccccc1,Potency,[1],inactive
C[N+](C)(C)CCCCCCCCCC[N+](C)(C)C,Potency,[1],inactive
CC(C)(O)C(Cl)(Cl)Cl,Potency,[2],inactive
same,Potency,[1],inactive
same,Potency,[4],inactive
same,Potency,[3],inactive
O=C(O)c1nn(Cc2ccc(Cl)cc2Cl)c2ccccc12,Potency,[2],inactive
same,Potency,[1],inactive
same,Potency,[4],inactive
same,Potency,[3],inactive
c1cc2c(c(N3CCNCC3)c1)OCCO2,Potency,[2],inactive
same,Potency,[1],inactive
same,Potency,[4],inactive
same,Potency,[3],inactive
CCCCC1C(=O)NC(=O)N(C2CCCCC2)C1=O (stereo not drawn),Potency,[1],inactive
CCCN(CCC)CCc1c[nH]c2ccccc12,Potency,[1],inactive
c1ccc(CCNc2nc(-c3ccccc3)cs2)cc1,Potency,[1],1.61 µM (active)
CN1C(=O)CN=C(c2ccccc2)c2cc(Cl)ccc21,Potency,[1],inactive
COc1ccc(C(=O)N2CCCC2=O)cc1,Potency,[2],inactive
same,Potency,[1],inactive
same,Potency,[4],inactive
same,Potency,[3],inactive
O=C(O)CCCCCCNC1c2ccccc2CCc2ccccc21,Potency,[1],inactive
CCN(CC)Cc1nccn1-c1ccc([N+](=O)[O-])cc1C(=O)c1ccccc1Cl,Potency,[1],inactive
CC[C@H]1C[C@H]2[C@@H]3CCC4=CC(=O)CC[C@@H]4[C@H]3CC[C@]2(C)[C@H]1O,Potency,[1],inactive
COc1cc(CC(C)N)c(OC)cc1Br (stereo not drawn),Potency,[1],inactive
CNC(C)Cc1ccccc1OC (stereo not drawn),Potency,[1],inactive
CC[C@]1(O)CC[C@H]2[C@@H]3CCC4=CCCC[C@@H]4[C@H]3CC[C@@]21C,Potency,[2],inactive
same,Potency,[1],inactive
same,Potency,[3],9.07 µM (active)
NC(=O)CN1CCCC1=O,Potency,[2],inactive
same,Potency,[1],inactive
same,Potency,[4],inactive
same,Potency,[3],inactive
